CatB block – human cathepsin B inhibitors, primary screen, biochemical, fluorogenic substrate | purified cathepsin B, fluorescence | inhibition, %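 (tested at 10 µM)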 | 0.1% of 63,000 active | P07858; in the data active = inhibition above about 21%
CatL block – inhibitors of human cathepsin L, biochemical; Procathepsin L (Homo sapiens), P07711; purified cathepsin L, fluorogenic substrate, fluorescence; inhibition, %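 (tested at 10 µM)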; 0.17% of 58,000 active; in the data active = inhibition above about 45%
CatB mix inh – cathepsin B inhibitors from pooled compounds, primary screen, biochemical, compound mixtures, AMC fluorescence. P07858. Purified cathepsin B, AMC dipeptide fluorescence. inhibition, %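 (ten-compound pools at 5 µM per compound and 50 µM total)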. 0.06% of 62,000 active. AID 488, 2006; in the data active = inhibition above about 22%, passing the limit was not always enough
CatS inh – inhibitors of human cathepsin S, biochemical, compound mixtures; inhibition, %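 (tested at 5 µM per compound within 10-compound mixtures)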; recombinant cathepsin S, AMC dipeptide fluorescence, pooled mixtures; P25774; 0.06% of 62,000 active; AID 501, 2006; in the data active = inhibition above about 32%, passing the limit was not always enough
C1s inh – complement C1s protease inhibitors, primary screen, biochemical, 10-compound mixtures. purified C1s, fluorogenic AMC substrate, pooled mixtures. Complement C1s subcomponent (Homo sapiens), P09871. mean inhibition % of two 10-compound mixtures (active compounds read high), % at 5 µM (by protocol). 0.16% of 62,000 active;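 active = inhibition above 20% in each of the two 10-compound mixture wells holding the compound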
CatG inh – human cathepsin G inhibitors, primary screen, biochemical, pooled compound mixtures, AMC fluorescence | purified enzyme, AMC-tetrapeptide fluorescence | inhibition, % at 5 µM (by protocol) | 0.2% of 62,000 active;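 active = inhibition above 20% in each of the two mixture wells holding the compound; inactive = inhibition of 20% or less in either well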
Target sequence (P08311 21-244 limits assumed): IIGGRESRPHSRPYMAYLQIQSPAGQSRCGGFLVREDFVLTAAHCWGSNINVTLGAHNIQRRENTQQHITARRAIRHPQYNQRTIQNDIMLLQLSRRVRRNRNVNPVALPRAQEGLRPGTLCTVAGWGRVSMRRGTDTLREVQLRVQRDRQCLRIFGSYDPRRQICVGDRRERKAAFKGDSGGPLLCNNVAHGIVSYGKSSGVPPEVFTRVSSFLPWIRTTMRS
Hits are given with their value; i = inactive; nt = no result shown. Compounds with a hit are over-represented: about 0.58% of the library has one in this group of screens.

SMILES	CatB block	CatL block	CatB mix inh	CatS inh	C1s inh	CatG inh
Cc1ccccc1C(=O)NC1CCN(Cc2nnnn2Cc2ccc(F)cc2)CC1	i	i	i	i	i	i
CCCc1[nH]nc2c1C1(C(=O)N(C(C)C)c3ccccc31)C(C#N)=C(N)O2 (configuration not stated)	i	i	i	i	i	i
COc1ccc(Cl)c(Cn2c(NCc3ccccn3)nc3c2c(=O)n(C)c(=O)n3C)c1	i	i	i	i	i	i
CN/C=C1\C(=O)C(C)(C)Oc2ccc3ccc(=O)oc3c21	i	i	i	i	23.1	i
N#Cc1nc(N2CCOCC2)nc(N2CCOCC2)n1	i	67.2	i	31.9	i	i
CC(=O)OC1(C(F)(F)F)Oc2ccccc2NC1=O (configuration not stated)	74.7	85.2	60.7	i	i	i
COc1ccc(-n2c(=O)c3c4c(sc3n3cnnc23)CC(C)CC4)cc1 (configuration not stated)	i	48.2	i	i	i	i
CC1CN(S(=O)(=O)c2ccc(C(=O)Nc3sc4c(c3C(N)=O)CCN(C)C4)cc2)CC(C)O1 (configuration not stated)	i	i	i	i	i	i
COC(=O)Cc1c(C)c2c(OCc3nn[nH]n3)cc(C)cc2oc1=O	i	i	i	i	i	i
COc1cc(NC(=O)c2csc3c2CCCC3)ncn1	i	i	i	i	i	33.7
COc1ccc(Cl)c(Cn2c(NCCCO)nc3c2c(=O)n(C)c(=O)n3C)c1	i	56.8	i	i	i	i
COc1ccc2c(c1)CCc1c(C(=O)Nc3ccn(Cc4ccc(C)cc4)n3)noc1-2	i	i	i	i	i	93.8
COc1cccc(C(=O)Oc2cc(N)n(S(=O)(=O)c3ccc(C)cc3)n2)c1OC	i	i	i	i	i	i
CC(=O)Nc1cccc(-c2nc3ccccc3c(=O)o2)c1	i	i	i	i	i	64.5
O=C(Cc1cccs1)N(c1ccccc1)C1C=CS(=O)(=O)C1 (configuration not stated)	i	i	i	i	i	i
CCc1ccccc1N(C(=O)c1cccs1)C1C=CS(=O)(=O)C1 (configuration not stated)	i	i	i	i	60.2	i
CCCOc1ccc(CSc2ncn[nH]2)cc1	i	i	i	i	i	i
CCCCc1[nH]nc2c1C1(C(=O)N(CC)c3ccccc31)C(C#N)=C(N)O2 (configuration not stated)	25.1	i	i	i	i	i
C=CC(=C)CC(NC)c1ccccc1 (configuration not stated)	i	53.4	i	i	i	i
COc1ccc(-n2c(C)cc(C(=O)COc3ccc(-n4cnnn4)cc3)c2C)cc1	i	i	i	i	i	i
O=C(CC1Oc2ccccc2NC1=O)NC1CC1 (configuration not stated)	i	nt	i	i	i	i
Cc1cccn2c(=O)c3cc(C(=O)N4CCc5ccccc54)n(C)c3nc12	i	i	i	i	i	i
Cc1ccc(NC(=O)C2CCCN2C(=O)Oc2ccccc2)cc1 (configuration not stated)	i	i	i	i	i	i
O=C(NCC(O)c1ccccc1)c1cccc(S(=O)(=O)N2CCOCC2)c1 (configuration not stated)	i	i	i	i	i	i
COc1ccc2c(c1)CCc1c(C(=O)Nc3cc(C)n(Cc4ccc(Cl)cc4)n3)noc1-2	i	i	i	i	i	65.8
SMILES	CatB block	CatL block	CatB mix inh	CatS inh	C1s inh	CatG inh
CCOC(=O)c1sc(=NC(=O)c2ccc(S(=O)(=O)N3CC(C)OC(C)C3)cc2)n(C)c1C (configuration not stated)	43.1	i	i	i	i	i
O=S(=O)(Nc1nnc(-c2ccccc2)s1)c1ccc(Cl)cc1	i	104.7	i	i	i	i
Cc1nc(CNS(=O)(=O)c2cc(C)c(C)cc2C)cs1	i	i	i	i	56.9	i
COc1ccc(S(=O)(=O)Nc2nnc(C(C)(C)C)s2)cc1	i	nt	i	i	i	i
Nc1cc(OC(=O)c2cccs2)nn1S(=O)(=O)c1ccccc1	75.7	i	68.8	i	i	32.0
CCC(=O)Nc1cccc(-c2nc3ccccc3c(=O)o2)c1	i	i	i	i	37.4	59.0
